Molecules are shown by their SMILES. The whole screen tested about 370,000 compounds, of which about 4,800 (1.3%) were called active. Only a selection was taken, and actives are over-represented in it overall. Values without a mark were called inactive.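 Rule for the calls: active = inhibition above about 21% made by adding two undisclosed values (limit read from the data); inactive = the rest.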

The target in this assay is Protein arginine N-methyltransferase 1 (Homo sapiens) (UniProt Q99873). The assay can be described thus: PRMT1 methyltransferase inhibitors, primary screen, biochemical, fluorescence polarization (AID 652257). The note with it: recombinant PRMT1, activity-based probe fluorescence polarization; at 2.79 µM; active compounds read high.
Chain of Protein arginine N-methyltransferase 1 (Homo sapiens) (Q99873 whole entry, looked up): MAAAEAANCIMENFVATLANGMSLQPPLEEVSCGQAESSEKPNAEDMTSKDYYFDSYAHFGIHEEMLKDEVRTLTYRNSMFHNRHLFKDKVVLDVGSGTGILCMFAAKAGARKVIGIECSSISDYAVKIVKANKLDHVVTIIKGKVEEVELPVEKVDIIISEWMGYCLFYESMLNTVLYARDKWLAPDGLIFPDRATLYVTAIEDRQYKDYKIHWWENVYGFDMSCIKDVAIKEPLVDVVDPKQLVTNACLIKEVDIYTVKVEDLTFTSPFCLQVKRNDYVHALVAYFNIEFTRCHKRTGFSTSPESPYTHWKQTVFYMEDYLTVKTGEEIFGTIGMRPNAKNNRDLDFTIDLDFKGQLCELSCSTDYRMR
Turning to `COc1ccc2[nH]c(=O)c(CN(CC3CCCO3)C(=O)Nc3ccccc3)cc2c1` (centres undefined), the inhibition was -3.84%.

With `c1ccc2c(c1)CSc1sccc1C2=C1CCNCC1`, the inhibition is -3.7%.

Consider `CC(C)(C)NC(=O)COc1ccc(CNc2ccc3[nH]c(=O)[nH]c3c2)cc1`, for which the inhibition is 35.9% (active).

Consider `COc1cc(Cl)cc(C2NC(=O)NC(C)=C2C(=O)NCc2ccccc2)c1O` (centres undefined), for which the inhibition is 0.85%.

Regarding `CCOC(=O)[C@]12CCCC=C1N(Cc1ccc(OC)cc1)C(=O)[C@@H]2CC(=O)N1CCOCC1`, the inhibition is -1.02%.

As to `Nc1[nH]c(/C=C2/CCCCC2n2[nH]c(=O)n(-c3ccccc3)c2=O)c(Cc2ccccc2)[n+]1Cc1ccccc1` (centres undefined), the inhibition is -2.27%.

Regarding `O=S(=O)(Cc1nnnn1-c1ccc(Br)cc1)c1ccc(F)cc1`, the inhibition was -3.12%.

As to `N#CC1=C(N)Oc2c(sc3ccccc23)C1c1ccco1` (centres undefined), the inhibition was 26.8% (active).

Consider `C=CCn1c(SCC(N)=O)nnc1-c1ccccc1OC`, for which the inhibition is 5.94%.

On to `c1ccc(C(=NNc2nc3ccccc3s2)c2ccccn2)cc1`, for which the inhibition was 27.5% (active).

For the compound `COc1ccnc(C(=O)N2CCC(Oc3cccnc3)CC2)c1`, the inhibition is 2.35%.

Regarding `NC(=O)c1sc2nc3c(c(-c4ccccc4)c2c1N)CCC3`, the inhibition was 21.5% (active).

In the case of `COCCNC(=O)C(c1ccc(C)cc1)N(C(=O)CCC(=O)Nc1ccccn1)c1cccc(C)c1` (centres undefined), the inhibition was -0.11%.

As for `CC1(C)CC(CNCCC(c2ccc(F)cc2)c2ccco2)CCO1` (centres undefined), the inhibition was -2.86%.

Turning to `O=C(Oc1ccc(Br)cc1C(=S)N1CCOCC1)c1cccc([N+](=O)[O-])c1`, the inhibition is 5.11%.

For the compound `CC1CCN(C(=O)CSc2nnc(-c3ccco3)n2N)CC1`, the inhibition was -3.61%.

Take `COC(=O)[C@]12C[C@H](CC(=O)N3CCOCC3)C(=O)N(Cc3ccc(Cl)cc3Cl)C1=C[C@H](C(C)C)O[C@@H]2C1CC1`: the inhibition was 3.55%.

In the case of `CCOC(=O)c1cccc(NC(=O)CN(C)S(=O)(=O)c2ccc(-c3cocn3)s2)c1`, the inhibition is -6.43%.

As for `CCCCn1ccnc1C(=O)c1cccc(S(=O)(=O)N2c3ccccc3CC2C)c1` (centres undefined), the inhibition was -0.73%.

In the case of `CCCNC(=O)C1(C)CCCN(C(=O)c2oc3ccccc3c2C)C1` (centres undefined), the inhibition was -2.54%.

Consider `O=C(NC1CCC1)c1ccc(C#CC2CC2)cn1`, for which the inhibition was -0.43%.

In the case of `Cc1ccc(OCC(=O)Nc2ccc(C(=O)O)cc2NC(=O)COc2ccc(C)c(C)c2)cc1C`, the inhibition is -0.54%.

As for `Clc1cccc2c1C1CC2CCN1Cc1ccccc1` (centres undefined), the inhibition was -1.44%.

For the compound `COC(=O)[C@]12C[C@H](CC(=O)NCCc3ccccc3OC)C(=O)N(Cc3ccco3)C1=C[C@H](C(C)C)O[C@@H]2C1CC1`, the inhibition was -1.39%.

With `CCn1c(CSCc2c(Cl)cccc2Cl)n[nH]c1=S`, the inhibition is -0.4%.

With `COc1ccc(S(=O)(=O)N2CCCCC2)cc1NC(=O)COc1ccccc1`, the inhibition is 2%.

`O=C(CSc1nnc(-c2ccccc2)n1Cc1ccco1)Nc1ccccc1-c1ccccc1`: the inhibition was 12.6%.

In the case of `COc1ccc(-n2c(SCC(=O)Nc3ccc4c(c3)OCCO4)nnc2-c2ccc(Cl)cc2)cc1`, the inhibition is -2.7%.

In the case of `Cc1cccc(OCCCC(=O)Nc2ccc(S(=O)(=O)N3CCCC3)cc2)c1`, the inhibition is 0.23%.

On to `O=C(c1ccc(S(=O)(=O)NCc2ccco2)cc1)N1CCN(c2ccccc2)CC1`, for which the inhibition is -5.34%.

Consider `CCc1nc2c(OCC(N)=O)cccn2c1N(C)C(=O)c1ccc(OC)cc1`, for which the inhibition was -1.98%.

On to `COc1cc(CN2CC(C)CC(C)C2)cc([N+](=O)[O-])c1O` (centres undefined), for which the inhibition is -0.22%.

Consider `C=CC1=C(C(=O)O)N2C(=O)[C@@H](NC(=O)/C(=N/OCC(=O)O)c3csc(N)n3)[C@H]2SC1`, for which the inhibition was 28.6% (active).

As to `COc1ccccc1/C=C/C=N/n1c(-c2ccc(Cl)cc2Cl)n[nH]c1=S`, the inhibition was 21.3% (active).

Take `CCOc1ccc(NC(=O)CCCCCN2C(=O)[C@@H]3Cc4ccccc4CN3C2=O)cc1`: the inhibition is 0.46%.

On to `Cn1c(SCC(=O)N2CCCc3ccccc32)nc2ccccc2c1=O`, for which the inhibition is 0.04%.

For the compound `NNC(=O)c1oc2nc(-c3ccccc3)cc(-c3ccco3)c2c1N`, the inhibition is -3.39%.

Take `O=C(Cc1ccccc1)NCC1OCCc2ccccc21` (centres undefined): the inhibition is 0%.

Turning to `CCc1n[nH]c(=S)n1/N=C/c1c[nH]c2ccc(Br)cc12`, the inhibition was 29.8% (active).

As for `Oc1c(C(c2ccco2)N2CCC3(CC2)OCCO3)sc2ncnn12` (centres undefined), the inhibition is 21.8% (active).

Turning to `CCOC(=O)C1(Cc2ccccc2)CCN(Cc2cn(C(C)=O)c3ccccc23)CC1`, the inhibition was 2.34%.

On to `Cc1cc(NS(=O)(=O)c2ccc(NC(=O)CSc3nnc(SCc4ccc(F)cc4)s3)cc2)nc(C)n1`, for which the inhibition is 1.42%.

`COc1cc(C(=S)N2CCOCC2)ccc1O`: the inhibition is 24.1% (active).

On to `CC(NCc1nc2ccccc2n1C)C12CC3CC(CC(C3)C1)C2` (centres undefined), for which the inhibition was 5.86%.

Turning to `Cc1cc(C(=O)OCC(=O)c2c(N)n(C)c(=O)n(C)c2=O)c(C)o1`, the inhibition was -0.81%.

With `COc1ccccc1-c1c(C#N)c(N)nc2c1CCC2`, the inhibition is -2.76%.

On to `O=C(Nc1ccc(N2CCOCC2)c(Cl)c1)c1ccc(S(=O)(=O)N2CCOCC2)cc1`, for which the inhibition was 1.99%.

With `COC(C[C@@H](O)[C@H](C)[C@H](O)COCc1ccccc1)OC`, the inhibition is -0.18%.

`CC1Cn2c(nnc2-c2cccs2)S1` (centres undefined): the inhibition is 5.98%.

As for `COC(=O)[C@@]12CCCCC=C1N(CCc1ccc(Cl)cc1)C(=O)[C@H]2CC(=O)NCc1ccc(OC)c(OC)c1`, the inhibition is 1.14%.

As to `O=C(CC1N=C2c3ccccc3N=C(SCc3ccccc3Cl)N2C1=O)NCc1ccco1` (centres undefined), the inhibition is 26.2% (active).

Consider `CSc1ncnc2c1ncn2CC(=O)C1CCC2C3CCC4=CC(=O)CCC4(C)C3CCC12C` (centres undefined), for which the inhibition was 0.25%.

Consider `Cc1cc(-c2n[nH]c(=S)n2-c2ccc(C)c(C)c2)no1`, for which the inhibition is 4.04%.

For `COc1ccc(CCN2C(=O)C3CC=C(C)CC3C2=O)cc1OC` (centres undefined), the inhibition is 0.69%.

With `CCOC(=O)[C@]12CCCCC/C=C\1N(Cc1ccc(OC)cc1)C(=O)[C@H]2CC(=O)NCc1ccc(C)o1`, the inhibition was 11.7%.

For the compound `CCOc1ccc2[nH]c(=O)c(CN(Cc3nnnn3CCc3ccccc3)CC3CCCO3)cc2c1` (centres undefined), the inhibition is -1.4%.

For `COc1ccc(NC(=O)C2C3CCC(O3)C2C(=O)O)cc1OC` (centres undefined), the inhibition is 1.91%.

As for `CCCC1CCC2(CCCN2CCOC(=O)NCc2ccccc2)CC1` (centres undefined), the inhibition was 5.29%.

In the case of `O=C(Nc1cc(Cl)cc(Cl)c1)OCCN1CCCC12CCC(c1ccccc1)CC2` (centres undefined), the inhibition was -4.6%.

As for `Brc1ccccc1C1N=C(c2ccccc2)NO1` (centres undefined), the inhibition was 3.27%.

`CCCCNC(=O)C[C@H]1C[C@@]2(C(=O)OC)C(=C[C@H](COCc3ccccc3)O[C@@H]2C)N(Cc2ccc(Cl)cc2Cl)C1=O`: the inhibition is -3.14%.

Turning to `Cn1sc(=O)c2cc(S(=O)(=O)NC3CC3)ccc21`, the inhibition was 36.8% (active).

`CCOc1cc(/C=N/n2cnnc2)c(Br)cc1O`: the inhibition was 4.53%.

Turning to `NS(=O)(=O)c1ccc(NC(=O)COC(=O)c2c3c(nc4ccccc24)/C(=C\c2ccc4c(c2)OCO4)CCC3)cc1`, the inhibition is 139% (active).

Take `COc1ccc(C(=O)COC(=O)COc2ccc(C)c(C)c2)cc1`: the inhibition is 29.1% (active).

In the case of `O=C(OCc1cn([C@@H]2C[C@H](c3ccc(Cl)cc3)N(Cc3cccs3)C[C@H]2O)nn1)c1ccccc1`, the inhibition is 6.65%.

As for `CCC(=O)Nc1ccc2c(c1)C(=O)N(C)[C@H]1CC[C@H](CC(=O)NCCOC)O[C@@H]1CO2`, the inhibition was 5.57%.

With `N#Cc1ccccc1-n1c(N)c(C(=O)N2CCCC2)sc1=S`, the inhibition is 12.5%.

Consider `COc1ncnc2c1N=C1CC(C)(C)CC(N)=C1S2`, for which the inhibition is 33.2% (active).

For `Cc1ccc(S(=O)(=O)NC(=O)N2CCCC(C)(C)C2)cc1`, the inhibition is -1.8%.

`CC(=O)N1CCN(C(=O)c2cc(-c3ccc(C)o3)nc3ccccc23)CC1`: the inhibition is 32.5% (active).

For `COc1ccc(C)cc1NC(=S)Nc1ccccc1SC`, the inhibition is 1.24%.

As to `COc1ccccc1NC(=O)CCN1CCN(c2ccc(Cl)cc2)CC1`, the inhibition was 1.94%.

As for `CC1CN(CC(=O)NC(C)c2ccccc2)CC(C)O1` (centres undefined), the inhibition was 0.73%.

With `Cc1cc(NC(=O)C(C)SCC(=O)Nc2ccccc2N2CCCCC2)no1` (centres undefined), the inhibition was -2.38%.

As for `O=C(NC1CCCCN(Cc2ccc(Cl)cc2)C1=O)c1ccc(Br)cc1` (centres undefined), the inhibition is -6.45%.

In the case of `COc1ccc([C@H]2N[C@]3(CCCN(CC4CCCCC4)C3=O)[C@H]3C(=O)N(C)C(=O)[C@@H]23)cc1`, the inhibition is 5.33%.

With `O=C1CCCCC1Sc1ccc(Cl)cc1[N+](=O)[O-]` (centres undefined), the inhibition is 48.8% (active).

On to `COC(=O)[C@]1(C#N)CC(=O)N(CC2CCCCC2)[C@@H]1c1ccccc1`, for which the inhibition was -3.09%.

For `O=C(NCc1cccs1)C1CCCN(S(=O)(=O)c2ccc([N+](=O)[O-])cc2)C1` (centres undefined), the inhibition is 0.46%.

For `O=C1OC(NC(=O)c2ccccc2)C(N2CCOCC2)=C1Cl` (centres undefined), the inhibition was 0.25%.

Turning to `C#CCN([C@H](C(=O)OC)C(C)CC)S(=O)(=O)c1ccccc1Br` (some centres undefined), the inhibition was 1.85%.

For the compound `O=C(Nc1cccc(C(=O)NC2CC2)c1)c1ccc(F)c(S(=O)(=O)N2CCOCC2)c1`, the inhibition is 1.48%.

With `CCOC(=O)[C@]12CCCC3=C1N(CCC3)C(=O)[C@@H](CC(=O)NCC13CC4CC(CC(C4)C1)C3)C2`, the inhibition was -3.58%.

The record behind these values is PubChem BioAssay AID652257 (The Scripps Research Institute Molecular Screening Center, 2013).
